Hit rate of the full screen: of about 52,000 compounds, about 4,300 (8.3%) were called active. Rule as the data show it: active = survival mostly below about 52% (no sharp cut-off); inactive = mostly above about 56%. The list comes from a sample in which actives are over-represented; it also holds similar structures and randomly drawn compounds.
test system: DeltatarO mutant; assay: S. aureus survival, RN4220 and DeltatarO strains – OD600, teichoic acid synthesis inhibitors, primary screen (AID 463173); conditions: S. aureus RN4220 wild type/DeltatarO growth, OD600, 18 h, stronger effect = lower value, screened at 18.75 µg/mL (by protocol)

SMILES | survival
CC1=C(c2ccc(C)cc2)S(=O)(=O)NC1=NCCCN1CCN(c2ccc(F)cc2)CC1 | 69% (inactive)
Cc1ccc2c(c1)N(C(=O)Nc1cccc3c1CCCC3)CC(C)O2 (centres undefined) | 56% (inactive)
COc1ccc(-c2nn3c(-c4ccc(OC)cc4)nnc3c3ccccc23)cc1 | 102% (inactive)
CCOCCCN(Cc1ccco1)C(=O)c1cc2c(=O)[nH]c3ccc(C)cc3c2s1 | 88% (inactive)
Fc1ccc(-c2cn3cc(Cc4ccccc4Cl)sc3n2)cc1 | 42% (active)
O=C(CN1C(=O)COc2ccc(S(=O)(=O)N3CCCC3)cc21)N1CCN(c2cccc(C(F)(F)F)c2)CC1 | 79% (inactive)
CCc1ccc2occ(CC(=O)Nc3ccc(C)c(C)c3)c2c1 | 102% (inactive)
COc1ccc(F)cc1S(=O)(=O)NCCc1sc2nc(-c3ccc(F)cc3)nn2c1C | 90% (inactive)
CN(CCC(N)=O)Cc1ccccc1 | 75% (inactive)
Cc1ccc(CN(CC(=O)NC2CCCC2)C(=O)CSc2nnc(COc3ccccc3)o2)cc1 | 80% (inactive)
Cc1cccc(N2CCN(S(=O)(=O)c3ccc4c(c3)CC(=O)N4C)CC2)c1C | 129% (inactive)
Cc1ccc(NC(=O)C(Cc2ccccc2)n2cccc2)c(C)c1 (centres undefined) | 67% (inactive)
COc1ccc(NC(=O)c2c(NCc3ccc(C)o3)sc3c2CCC(C)C3)c(OC)c1 (centres undefined) | 82% (inactive)
Cc1ccc(-n2ncc3c(N4CCN(C)CC4)ncnc32)cc1 | 81% (inactive)
Cc1ccc(-n2c(C)nc3c(cnn3-c3ccccc3C)c2=O)cc1F | 120% (inactive)
Cc1ccccc1CCNC(=O)c1ccc2c(c1)nc1n2CCOC1 | 84% (inactive)
CCN=C1Sc2nc3ccc(OCC)cc3cc2CN1CCOC | 104% (inactive)
CCOC(=O)c1ccc(N2C(=O)c3n[nH]c(-c4cccs4)c3C2c2cccc(F)c2)cc1 (centres undefined) | 105% (inactive)
CCOC(=O)c1ccc(Nc2nc(C)cc(C)n2)cc1 | 85% (inactive)
CN1C(=O)CC(NCCc2ccc(S(N)(=O)=O)cc2)C1=O (centres undefined) | 72% (inactive)
CCC(=O)Nc1ccccc1-c1nc2ccccc2n(CC(=O)c2ccc(C)cc2)c1=O | 50% (inactive)
Cc1cccc(CC2C(=O)Nc3ccccc32)c1 (centres undefined) | 87% (inactive)
COc1cccc(-n2nnc(-c3nc(-c4ccccc4F)no3)c2C)c1 | 84% (inactive)

SMILES | survival
CCOc1ccc(NC(=O)CC2C(=O)N(c3ccc(Cl)cc3)C(=O)N2Cc2cccs2)cc1 (centres undefined) | 81% (inactive)
Cc1ccc(CN(Cc2ccco2)C(=O)COc2cccc(C)c2C)o1 | 66% (inactive)
CCOc1ccccc1CNC(=O)c1cc(-c2ccc(C)c(C)c2)nc2ccccc12 | 74% (inactive)
COc1ccc(-n2nc3cc(C)c(NC(=O)c4ccc(-c5ccc(Cl)cc5)o4)cc3n2)cc1 | 45% (inactive)
CCOc1ccc(Nc2nc3cc(Cl)c(Cl)cc3nc2-n2nc(C)cc2C)cc1 | 87% (inactive)
COC(=O)c1ccccc1NC(=O)Cn1cc(S(=O)(=O)Cc2ccccc2F)c2ccccc21 | 94% (inactive)
O=C(/C=C\c1ccc2c(c1)OCO2)NC1CC(=O)N(c2cccc(F)c2)C1 (centres undefined) | 67% (inactive)
Cc1ccc(C2c3c(-c4cc(C)ccc4O)n[nH]c3C(=O)N2Cc2ccco2)cc1 (centres undefined) | 1% (active)
COc1ccc(Br)cc1CNC(=O)CCSCc1ccc(C)cc1 | 81% (inactive)
CCCOc1ccc(CNC(=O)C2CCN(c3nc4ccccc4nc3C(F)(F)F)CC2)cc1 | 75% (inactive)
CCc1ccccc1NC(=O)CN(Cc1ccccc1)S(=O)(=O)c1ccc2nc(C)sc2c1 | 102% (inactive)
Cc1cc(N2CCC(C(=O)Nc3ccc(F)cc3F)CC2)n2nc(C)c(-c3ccc(Cl)cc3)c2n1 | 86% (inactive)
COc1ccc(OC)c(NC(=O)CN(c2ccccc2OC)S(=O)(=O)c2ccc(C)cc2)c1 | 54% (inactive)
N#Cc1cc2cc3c(cc2nc1SCC(=O)N1CCN(c2ccc(F)cc2)CC1)OCCO3 | 67% (inactive)
Oc1ccc(-c2nc3ccc(Cl)cn3c2Nc2ccc(Cl)cc2)cc1 | 16% (active)
Clc1cccc(N2CCN(c3ncnc4c3nc3n4CCCC3)CC2)c1 | 114% (inactive)
CN(C)CCCN(C(=O)c1ccc(Br)s1)c1nc2ccc(F)cc2s1 | -5% (active)
CC(C)N1CC(C(=O)Nc2ccccc2)CC1=O (centres undefined) | 73% (inactive)
Cc1nc(N2CCCCC2)c(C#N)c2c1COC(C)(C)C2 | 81% (inactive)
COc1cccc(-c2ccc3c(N)c(C(=O)NCc4ccc(Cl)cc4)sc3n2)c1 | 41% (active)
COc1ccc(C(=O)Nc2nc3c(s2)Cc2cc(OC)ccc2-3)cc1 | 55% (inactive)
CCOC(=O)C1CCN(C(=O)c2nn(-c3ccc(OC)c(Cl)c3)c(=O)c3c2c2ccccc2n3C)CC1 | 76% (inactive)
CCc1cccc(NC(=O)CN2C(=O)COc3ccc(S(=O)(=O)Nc4ccccc4)cc32)c1 | 82% (inactive)

SMILES | survival
CC(C)S(=O)(=O)c1oc(-c2ccc(F)cc2)nc1S(=O)(=O)c1ccc(F)cc1 | 22% (active)
N#Cc1nc(-c2ccc(COc3ccccc3)o2)oc1NCc1cccnc1 | 44% (active)
COc1ccc(S(=O)(=O)N2CCN(Cc3ccc4c(c3)OCO4)CC2)cc1OC | 43% (active)
Cc1ccccc1NC(=O)CN1C(=O)CCn2nc(-c3cccn3C)cc21 | 83% (inactive)
CCc1cccc(C)c1NC(=O)C1CCN(c2nn3c(=O)cc(C)nc3s2)CC1 | 119% (inactive)
COc1cc(NC(=O)CSc2nc(-c3ccc(C(C)C)cc3)no2)cc(OC)c1 | 91% (inactive)
CC(C)CCNC(=O)Nc1ccc2c(c1)N(Cc1ccccc1)C(=O)c1ccccc1S2 | 79% (inactive)
COc1ccc(NC(=O)Cn2c(=O)n(-c3ccccc3)c(=O)c3c4c(sc32)CCCC4)cc1 | 98% (inactive)
COc1cccc(CNC(=O)C2CCCN(S(=O)(=O)c3ccc4c(ccn4C)c3)C2)c1 (centres undefined) | 124% (inactive)
Brc1ccc(-c2csc(NN=C3CCCC3)n2)cc1 | 102% (inactive)
O=C(NCCc1ccc(F)cc1)C(=O)NCC(c1ccc2c(c1)OCO2)N1CCOCC1 (centres undefined) | 74% (inactive)
O=C(NCC(c1ccco1)S(=O)(=O)c1cccs1)c1ccccc1 (centres undefined) | 63% (inactive)
Cc1ccc(C(=O)Nc2nc(-c3ccccc3)ns2)cc1 | 59% (inactive)
CCN(CC)CCN(C(=O)c1ccco1)c1nc2c(C)c(C)ccc2s1 | 77% (inactive)
Cc1cc(=O)[nH]c2nnc(SCc3ccc(C(F)(F)F)cc3)n12 | 74% (inactive)
N#Cc1ccccc1NC(=O)c1cccs1 | 93% (inactive)
COc1ccccc1C(=O)N1c2ccccc2C(C)(c2ccc(Cl)cc2)CC1(C)C (centres undefined) | 0% (active)
Cc1ccc(C(=O)N/C(=C\c2cn(S(=O)(=O)N(C)C)c3ccccc23)C(=O)NCCCn2ccnc2)cc1 | 80% (inactive)
O=C(COc1ccccc1-c1nc(-c2ccccc2)no1)Nc1cccc([N+](=O)[O-])c1 | 34% (active)
CCOc1cccc(C2c3[nH]c4ccccc4c3CCN2C(=O)CSc2ccccc2)c1 (centres undefined) | 71% (inactive)
Cc1ccccc1C(=O)N1CCC(c2nc3ccccc3s2)CC1 | 75% (inactive)
O=C(NCC12CC3CC(CC(C3)C1)C2)c1cc2nc(-c3ccccc3)cc(C(F)(F)F)n2n1 | -4% (active)
Cc1ccc(CCNC(=O)CCCn2nc(C)c3c(C)n(-c4ccccc4)nc3c2=O)cc1 | 87% (inactive)

SMILES | survival
O=C(c1ccc2c(c1)N(Cc1ccccc1)C(=O)c1ccccc1S2(=O)=O)N1CCCCCC1 | 70% (inactive)
CC(=O)N1CCc2c(sc3c2c(=O)n(CCc2ccccc2)c(=O)n3CC(=O)Nc2ccccc2F)C1 | 55% (inactive)
COc1cc2c(=O)c(C(=O)c3ccc(C)c(C)c3)cn(Cc3ccccc3)c2cc1OC | 79% (inactive)
CCCCCOc1ccccc1Cn1c(=O)oc2ccc(C)cc21 | 5% (active)
Cc1cc(C(=O)Nc2c(C)nc3ccccn3c2=O)ccc1[N+](=O)[O-] | 92% (inactive)
CC(C)Oc1ccccc1NC(=O)CSc1nccn1C | 60% (inactive)
COc1ccc(-c2nc3cc(C)ccn3c2NC(=O)c2ccc(F)cc2)cc1 | 37% (active)
COC(=O)c1c(NC(=O)CS(=O)(=O)c2ccc(C)cc2)sc2c1CCCC2 | -4% (active)
COc1ccc(N2CCN(CC(O)COc3ccc(C(C)(C)C)cc3)CC2)cc1 (centres undefined) | 84% (inactive)
CCOc1ccc(S(=O)(=O)N2CCN(c3ccc(Cl)c(Cl)c3)CC2)c2ccccc12 | 168% (inactive)
CCOc1cc(C(=O)Nc2ccncc2)cc(OCC)c1OCC | 94% (inactive)
Cc1ccc(C)c(Cn2c(C(C)NC(=O)c3ccccc3)nc3ccccc32)c1 (centres undefined) | 88% (inactive)
Cc1ccc(C(c2sc3nc(-c4ccco4)nn3c2O)N2CCN(Cc3ccccc3)CC2)cc1 (centres undefined) | 112% (inactive)
O=C(Cn1c(=O)n(-c2ccc(Cl)cc2)c(=O)c2sc3ccccc3c21)NC1CCCC1 | 90% (inactive)
Cc1ccc(CCNC(=O)c2ccc(CS(=O)(=O)Cc3ccc(Cl)cc3)o2)cc1 | 84% (inactive)
Cc1ccc(CNC(=O)c2cnc(N3CCCCC3)c3ccccc23)cc1 | 80% (inactive)
Cc1ccc(CN2CCSc3ccc(C(=O)N4CCN(c5cccc(C)c5C)CC4)cc32)cc1 | 27% (active)
CCOC(=O)c1cnc2c(C)cc(C)cc2c1Nc1cccc(C(=O)O)c1 | 5% (active)
CCc1ccc(-c2nc(CN3CCCC(C(=O)N4CCN(c5cc(Cl)ccc5C)CC4)C3)c(C)o2)cc1 (centres undefined) | 70% (inactive)
Cc1ccc(-c2ccc(=O)n(CC(=O)Nc3cccc(C#N)c3)n2)cc1 | 112% (inactive)

— PubChem BioAssay AID463173 (ICCB-Longwood Screening Facility, Harvard Medical School, 2010)
